D2 antagonist: D2 dopamine receptor (human) antagonism. HEK293 TREx D2 cells, calcium flux, dopamine EC80. inhibition, % at 10 µM. AID 485344. 340,000 tested, 2% active. P14416; in the data active = inhibition above about 30%; inactive = below that, where a call was filed
Target sequence (P14416 whole entry, looked up): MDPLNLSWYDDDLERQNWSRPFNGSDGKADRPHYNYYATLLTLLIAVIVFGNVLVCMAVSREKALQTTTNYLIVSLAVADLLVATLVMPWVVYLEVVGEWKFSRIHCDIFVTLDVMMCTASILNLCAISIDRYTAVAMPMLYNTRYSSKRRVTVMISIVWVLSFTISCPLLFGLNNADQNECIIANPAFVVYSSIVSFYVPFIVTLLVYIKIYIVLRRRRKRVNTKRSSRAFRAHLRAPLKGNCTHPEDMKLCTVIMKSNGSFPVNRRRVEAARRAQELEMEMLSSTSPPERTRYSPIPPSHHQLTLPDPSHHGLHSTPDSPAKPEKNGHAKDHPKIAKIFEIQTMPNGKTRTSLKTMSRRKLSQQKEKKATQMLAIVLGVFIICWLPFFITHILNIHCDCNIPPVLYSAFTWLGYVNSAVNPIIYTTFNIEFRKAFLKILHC
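Read-out: kinetic calcium fluorescence (1 cycle/s) in inducible HEK293 T-REx D2 cells after an EC80 dopamine addition that followed 180 s compound preincubation. Loss of the dopamine response indicates antagonism.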
D2 ag-1: activates the human D2 dopamine receptor | activation, % (concentration not given with the values) | DiscoveRx PathHunter D2 beta-arrestin, luminescence, 90 min; 100% = 57 uM dopamine signal | 360,000 tested, 0.084% active | P14416; in the data active = activation above about 40%
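Agonist mode: compounds alone added to overnight-plated D2 PathHunter cells for 90 min at 37 C, with 57 uM final dopamine (EC100) defining full response. Beta-arrestin recruitment detected by chemiluminescent reagent, read after 1 h at ambient temperature.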
D2 PAM-1: positively modulates the human D2 dopamine receptor allosterically; 340,000 tested, 0.34% active; AID 485347; potentiation, % at 10 µM; P14416; HEK293 T-REx D2, calcium flux, EC20 dopamine potentiation;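 active = potentiation over 3 SD above the plate norm, cut at about 30% in these data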
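Potentiation of an EC20 dopamine calcium response is measured in a force-coupled, tetracycline-inducible Hek293 Trex D2 line. Compound-only kinetic reads over 180 s flag agonists before dopamine addition.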
D2 ag-2: activates the human D2 dopamine receptor | P14416 | 340,000 tested, 0.53% active | activation, % at 2 µM | HEK293 T-REx D2 cells, calcium flux agonist mode;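 active = activation over 3 SD above normal in the single-dose calcium agonist read, cut at about 30% in these data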
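Agonism is scored from calcium flux in a force-coupled, inducible HEK293 cell line expressing D2, read kinetically for 180 s after compound addition against dopamine controls.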
D2 PAM-2: potentiates the human D2 dopamine receptor allosterically; P14416; DiscoveRx D2 beta-arrestin cells, luminescence, 90 min; 100% = 57 uM dopamine signal; potentiation, % (test concentration not listed); 360,000 tested, 0.23% active; AID 624464; in the data active = potentiation above about 50%
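D2 cells co-treated with compound plus 50 nM dopamine (EC20) for 90 min at 37 deg C to detect potentiation. Beta-arrestin recruitment was read as enzyme-fragment luminescence after 1 h at ambient temperature. Full response was set by 57 uM dopamine.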
Large screens that a line does not name were inactive. Compounds with a hit are over-represented: about 2.4% of the library has one in this group of screens.

COc1ccc2c(CNCc3ccco3)c(C(=O)O)n(Cc3ccc(F)cc3Cl)c2c1	none (no result: D2 antagonist, D2 ag-1, D2 PAM-2)
Cn1c(CN2CCCCC2)c(C#N)c2ccccc21	D2 antagonist 45.6
CN1CCCCC1CCN1c2ccccc2Sc2ccc(S(C)=O)cc21 (configuration not stated)	D2 antagonist 96
Cc1c(/C(Cc2ccccc2)=N/O)c2ccccc2n1C	D2 antagonist 36.9
Cc1ccc(NC(=O)CN(C)C(=O)COC(=O)c2ccc(Cl)cc2O)cc1	none
CCOc1cc(C=NN2CCCCCC2)ccc1O	D2 PAM-2 51.4 (no result: D2 antagonist, D2 PAM-1, D2 ag-2)
O=C(Nc1c2c(nn1-c1ccc(Cl)cc1)CS(=O)(=O)C2)c1cccc(Cl)c1	none (no result: D2 antagonist, D2 ag-1, D2 ag-2, D2 PAM-2)
CCOc1ccc2cc(S(=O)(=O)n3ccnc3C)ccc2c1	D2 PAM-1 37
Cc1nc(-c2cccc(S(=O)(=O)N3CCOCC3)c2)cs1	D2 antagonist 34.7
COc1cc(OC)c2c(-c3ccccc3)cc(=O)oc2c1C(CC(=O)N1CCN(c2ccccc2)CC1)c1ccc2c(c1)OCO2 (configuration not stated)	none (no result: D2 ag-1, D2 PAM-2)
COc1ccc2cc3cc(C(=O)NCCN4CCN(c5ccccc5F)CC4)oc3nc2c1	D2 antagonist 38.0
CCOC(=O)Nc1sc(C(=O)N(CC)CC)c(C)c1C(=O)OCC	D2 PAM-1 45
CCc1nnc(NC(=O)C(C)N2C(=O)C3C4C=CC(C4)C3C2=O)s1 (configuration not stated)	D2 antagonist 32.8
CSc1cccc(CN2CCN(CCc3ccccc3)C(CCO)C2)c1 (configuration not stated)	none
Cc1ccc(C)c(N2CCN(Cc3nnnn3C3CCCCC3)CC2)c1	none
OCCN1CCN(c2ncnc3nc[nH]c23)CC1	D2 antagonist 34
COc1ccc(C2C(C(=O)c3cccs3)=C(O)C(=O)N2c2cccc(C)n2)cc1 (configuration not stated)	none
CC(C)(C)c1ccc(OCCOCCn2c(-c3ccc(Cl)cc3)nc3ccccc3c2=O)cc1	none (no result: D2 antagonist, D2 ag-1, D2 PAM-2)
C=CCn1c(-c2c(C)nc3cc(C)ccn23)n[nH]c1=S	D2 antagonist 36
O=Cc1c(C(=O)O)n(CC(=O)O)c2ccccc12	D2 PAM-2 69
CC1(C)CC(=O)C=C(c2ccc(-c3ccc(OC(F)(F)F)cc3)cc2)C1=O	none (no result: D2 antagonist, D2 PAM-1, D2 ag-2)
COc1ccccc1NS(=O)(=O)c1cccc(C(=O)NCC(c2ccco2)N2CCCCC2)c1 (configuration not stated)	none
O=C(NCc1ccc(F)cc1)C(=O)NCC(c1ccco1)S(=O)(=O)c1cccs1 (configuration not stated)	none (no result: D2 antagonist, D2 ag-1, D2 PAM-2)
Cc1ccc(CNC(=O)Nc2ccc3c(c2)N(C)C(=O)CS3)cc1	none
Cc1cc(C)c(NC(=O)Cn2ccn(-c3cccc(Cl)c3)c(=O)c2=O)c(C)c1	none (no result: D2 antagonist, D2 ag-1, D2 PAM-2)
CN1CCN(S(=O)(=O)c2ccc(Oc3ccc(Br)cc3F)nc2)CC1	D2 antagonist 33.8
Cc1ccc(S(=O)(=O)CC(=O)c2ccc([N+](=O)[O-])cc2)cc1	none
CCc1ccccc1NC(=O)N1CC(CC)Oc2ccc(Cl)cc21 (configuration not stated)	none (no result: D2 antagonist, D2 ag-1, D2 PAM-2)
CCOc1ccccc1NC(=O)N1c2ccccc2Sc2ccccc21	none (no result: D2 antagonist, D2 ag-1, D2 ag-2, D2 PAM-2)
CN(CC(=O)NC(=O)NCc1ccccc1)CC(=O)Nc1ccc(Cl)c(C(F)(F)F)c1	D2 antagonist 35
Cc1ccc(NC(=O)C(CC(C)C)NS(=O)(=O)c2ccc3c(c2)oc(=O)n3C)c(C)c1 (configuration not stated)	none (no result: D2 antagonist, D2 ag-1, D2 PAM-2)
Cc1oc(-c2ccccc2F)nc1CS(=O)CC(=O)NC(C)C (configuration not stated)	none (no result: D2 antagonist, D2 ag-1, D2 ag-2, D2 PAM-2)
O=C(Cn1ccn(-c2ccc(F)cc2)c(=O)c1=O)NCCc1ccccc1	none (no result: D2 antagonist, D2 ag-1, D2 PAM-2)
Cc1ccc(NCc2cc3cc4c(cc3n(CC(=O)Nc3ccc(C)cc3)c2=O)OCCO4)cc1	none (no result: D2 antagonist, D2 ag-1, D2 PAM-2)
CCOc1cc(CN2CCN(c3cccc(C(F)(F)F)c3)CC2)ccc1OC	none
COc1ccccc1/C=C/CN1CCC(Oc2ccc(C(=O)N3CCCC3)cc2)CC1	D2 antagonist 47
CCOc1ccccc1NC(=O)COC(=O)c1ccccc1SCC(=O)N1CCCC1	none
COc1ccccc1-c1cc2nc(-c3ccccc3)cc(N3CCN(C(=O)c4ccco4)CC3)n2n1	none (no result: D2 antagonist, D2 PAM-1, D2 ag-2)
Cc1cccc(/C=C2/Sc3ccc(C(=O)N4CCOCC4)cc3NC2=O)c1	none
Brc1cccc(C2Nc3cccc4cccc(c34)N2)c1	none
CC(=O)N1Cc2ccccc2C(C)CC12CCCC2 (configuration not stated)	D2 antagonist 31
O=C(Nc1ccc(C(=O)N2CCC(N3CCOCC3)CC2)cc1)c1ccc(Br)o1	none
CC(C)c1ccc(NC(=O)C2CC(=O)N=C(N)S2)cc1 (configuration not stated)	D2 ag-1 inconclusive, D2 PAM-2 109
COc1ccc(-c2cc(=O)oc3cc(OC(C)C(=O)NC(Cc4c[nH]c5ccc(O)cc45)C(=O)O)ccc23)cc1 (configuration not stated)	none
COc1ccc2cc(C(=O)C3CCCN(C(=O)C4=NN(C)C(=O)CC4)C3)ccc2c1 (configuration not stated)	none (no result: D2 antagonist, D2 PAM-1, D2 ag-2)
CCOC(=O)c1ccc(NC(=O)CN2C(=O)c3cccnc3Oc3ccc(Cl)cc32)cc1	none (no result: D2 antagonist, D2 ag-1, D2 PAM-2)
O=C(Nc1ccccc1N1CCCCC1)c1ccc(-c2cccc(Cl)c2)o1	none
Cc1ccccc1-n1ncc(C(C)NC(=O)c2ccccc2)c1C (configuration not stated)	D2 antagonist 36.3
COc1cccc(NC(=O)C2CC(=O)N(Cc3ccco3)C2)c1 (configuration not stated)	D2 antagonist 37
COc1ccc(OCC(=O)Nc2ccc3c(c2)nc(CN2CCCC2)n3C)cc1	D2 antagonist 45
COc1cc2c(cc1Cl)/C(=C\CCN(C)C)c1ccccc1S2	D2 antagonist 36.5
FC(F)Sc1ccc(NC(=S)NC2CCCCC2)cc1	none
O=C(NCCc1cccc(F)c1)C1CCC(=O)N(C2CCCCCC2)C1 (configuration not stated)	D2 antagonist 33.6
c1ccc2c(c1)OCC(CNCC1COc3ccccc3O1)O2 (configuration not stated)	D2 antagonist 64, D2 ag-2 37
Cc1ccc(NC(=S)c2nc3ccccc3s2)cc1	D2 PAM-1 87
C[C@H]1CCCCO[C@H](CN(C)Cc2ccc(C(=O)O)cc2)[C@@H](C)CN([C@@H](C)CO)C(=O)c2cc(NS(=O)(=O)c3cn(C)cn3)ccc2O1	none (no result: D2 antagonist, D2 PAM-1, D2 ag-2)
CCCc1nnc(NC(=O)c2nc(S(=O)(=O)Cc3cccc(C)c3)ncc2Cl)s1	D2 PAM-1 30
COc1ccc(NC(=O)c2cc(S(=O)(=O)N3CCOCC3)ccc2C)cc1S(=O)(=O)N1CCOCC1	none (no result: D2 antagonist, D2 PAM-1, D2 ag-2)
Cc1c(NC(=O)COC(=O)CSc2ccc([N+](=O)[O-])cc2)c(=O)n(-c2ccccc2)n1C	none
COCCCn1c(=O)c2sccc2n(Cc2ccc(C)cc2)c1=O	none
CCN(CC)c1ccc(/C=N/NC(=O)CNC(=O)c2ccc3c(c2)OCCO3)cc1	D2 antagonist 33
COCCN1Cc2cccc(C(=O)Nc3ccc(C)cc3)c2C1=O	D2 antagonist 41
CCOC(=O)C1=C(C)NC(=O)NC1c1cc2c(cc1Br)OCO2 (configuration not stated)	D2 PAM-1 50.5
COc1ccc(C[C@@H]2CN3C(=NC[C@@H]3Cc3ccc(O)cc3)N2C[C@H](C)NC(=O)CCC2CCCCC2)cc1	none

Source: PubChem BioAssay
